Nrf2 block: inhibitors of Nrf2 signaling. A549 ARE-Fluc reporter, luciferase luminescence, 18-24 h. Potency, µM (highest dose often 46 µM), inactives show top-dose activity change, negative = inhibition, hits mostly inhibitors. 360,000 compounds, 2.1% hits. AID 504444; further: potency means the concentration at half of the fitted maximal effect; on the % scale 0 is the no-effect control and ±100 the full control effect; nearly all actives have a fitted effect of over 60% in size
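In this cell-based qHTS, ARE-driven firefly luciferase in A549 cells reports Nrf2 activity; the luminescent signal after BugLite lysis is the measured value, with a prior CellTiter-Fluor read for cell health.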
Nrf2 activator: activators of Nrf2 (ARE) signaling | AREc32 ARE-luciferase reporter (MCF7-derived line), luminescence, 24 h | Potency, µM (top dose mostly 46.1 µM), inactives show top-dose activation, hits mostly activators | 410,000 compounds, 0.31% hits | AID 624171; further: potency means the concentration at half of the fitted maximal effect; % of control where 0% means no effect; nearly all actives have a fitted effect of over 65% in size
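Quantitative high-throughput format: AREc32 reporter cells, 1000 per well, received compound by pin transfer and were incubated 24 hr at 37 deg C, 5% CO2, before Steady-Glo luminescence detection.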
A-T KAP1 phos: potential ataxia-telangiectasia treatments restoring KAP-1 phosphorylation | F2112 A-T fibroblasts, KAP-1 phosphorylation AlphaLISA; neocarzinostatin DNA damage 30 min before lysis | 320,000 compounds, 0.19% hits | Potency, µM (doses to about 57.5 µM), without a hit: at the highest dose activation, hits mostly activators; further: potency means the concentration at half of the fitted maximal effect; % of control where 0% means no effect; nearly all actives have a fitted effect of over 45% in size
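ATM-like activity read as KAP-1 phosphorylation via AlphaLISA donor/acceptor antibody pairs after lysis and 6 hr at 25C. Cells were ATM-null patient fibroblasts (F2112, hTERT), dosed 60 min, then exposed to the DSB inducer NCS for 30 min.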
A549 tox: A549 cytotoxicity, counter-screen for Nrf2 inhibitors; Potency, µM (highest dose often 46 µM), for the others: top-dose activity change, negative = cytotoxicity, actives largely listed as inhibitors; A549 ARE-Fluc cells, CellTiter-Fluor viability, 18-24 h; 390,000 compounds, 0.16% hits; AID 504648; further: potency means the concentration at half of the fitted maximal effect; on the % scale 0 is the no-effect control and ±100 the full control effect
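A549 ARE_Fluc cells in 5% FBS OPTI-MEM were exposed to compounds in concentration-response for 18-24 h at 37 deg C. Viability was read by CellTiter-Fluor fluorescence (Ex 405/Em 525) after 30 min, before the luciferase read.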
TCR activator: activators of T cell receptors. AID 504894. primary human leukocytes, anti-CD3, IL-2 HTRF, 48 h. Potency, µM (doses to about 9.22 µM), inactives show at the highest dose activation of IL-2 secretion, usual class: activators. 330,000 tested, under 10 active; further: % of control where 0% means no effect
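TCR engagement came from a-CD3 beads alone, with compounds added to primary human leukocytes for 48 hr. Secreted IL-2 bridged europium cryptate- and d2-labelled anti-IL-2 antibodies, giving FRET emission at 665nm after 320nm excitation.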
CCT modulator: cytosolic chaperonin activity modulation; activity change, % (test concentration not listed), hits read low; purified chaperonin ATPase assay, HTRF ADP detection, 30 min; 360,000 compounds, 0.3% hits; in the data active means activity change below about -30%; further: on the % scale 0 is the no-effect control and ±100 the full control effect
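Enzyme 40 or 20 nM (batch-dependent) in Tris pH 7.4/KCl/MgCl2/DTT; cpd 76 uM single point; ATP 10 uM; 30 min 37 °C; Transcreener ADP HTRF detection, 30 min RT; ratio 665/615.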
* marks the source's active call; other numbers are inactive results; ? = inconclusive; nt = no result shown; [ ] = dose if it differs, or a comment. An excerpt weighted towards active compounds, which were near 2.6% of everything screened. Unless noted, the call rests on the fitted dose curve; in most records, active means well fitted curve in the direction sought with a large enough effect; inconclusive means small, poorly fitted or top-dose-only effect, or another doubt; inactive means no such curve, though single readings can be large; an effect the other way counts as inactive or inconclusive.

SMILES	Nrf2 block	Nrf2 activator	A-T KAP1 phos	A549 tox	TCR activator	CCT modulator
CCOc1cc(/C=C2/C(=O)ON=C2C)ccc1OCc1ccccc1F	4.1µM*	2%	8%	?	0%	2
CCOc1ccc(NC(=O)c2ccc(CN3CCc4ccccc4C3)cc2)cc1	?	0%[9.22 µM]	-3%	-3%	1%	0
COc1ccc(NC(=O)CSc2nc3nc(C)c(Cc4ccc(C)cc4)c(C)n3n2)cc1OC	nt	1%	nt	2%	nt	nt
CCN(CC)CCNc1nc2c(c(=O)n(C)c(=O)n2C)n1C/C=C(/C)Cl	11%	0%	5%	-8%	-2%	2
Cc1cc(Nc2cccc(Cl)c2)nc2ccc(NC(=O)COc3ccc(Cl)cc3)cc12	1%	7%	nt	0%	nt	nt
CC1CCN(C(=O)c2ccc3c(c2NCCO)C(=O)c2ccccc2C3=O)CC1	nt	0%	-4%	?	0%	2
C=Cc1cc2c(s1)c1cnn(Cc3ccccc3F)c(=O)c1n2C	-4%	nt	nt	-5%	nt	nt
COc1cccc(C(=O)Nc2nc(-c3ccc4c(c3)OCO4)cs2)c1	13µM*	4%	16%	-23%	0%	2
COC(=O)c1c(-c2cccs2)csc1NC(=O)CN1CCOCC1	6.5µM*	3%	7%	-4%	6%	-1
CC(=O)[C@@]1(O)CC[C@H]2[C@@H]3C[C@H](C)C4=CC(=O)C=C[C@]4(C)[C@@]3(F)[C@@H](O)C[C@@]21C	?	0%	-1%	9%	3%	2
Cc1ccc(SCCC(=O)N/N=C/c2ccncc2)cc1	15µM*	0%	8%	6%	-2%	-1
O=C(CN1C(=O)C2(SCC(=O)N2c2cccc(F)c2)c2ccccc21)NCc1ccccc1Cl (stereo not given)	-19%	0%	nt	-18%	nt	nt
CCC(=O)Nc1c(S(=O)(=O)c2ccccc2)c2nc3ccccc3nc2n1C(C)c1ccccc1 (stereo not given)	18µM*	0%	6%	-24%	-9%	-2
Cc1csc(NC(=S)NC(=O)c2ccccc2)n1	?	6.3µM*	4%	-1%	6%	0
Cn1cnc(S(=O)(=O)N2CCN(c3ccccc3)CC2)c1	4%	0%	-1%	-1%	-4%	-78*
COC(CNC(=O)C(=O)NCC1OCCN1S(=O)(=O)c1ccccc1)OC (stereo not given)	13%	-1%	nt	2%	3%	-1
COCCCNC(=O)Cn1c(=O)n(-c2cccc(C)c2)c(=O)c2c1c1cc(C)ccc1n2C	nt	1%	nt	-8%	nt	nt
CCOc1cc(-c2c(C#N)c(N)nc3c2CCc2ccccc2-3)ccc1O	-5%	6%	0%	-9%	-8%[46.1 µM]	-5
O=C(N/N=C\c1ccc([N+](=O)[O-])o1)C1COc2ccccc2O1 (stereo not given)	?	0%	3%	-20%	4%	0
COc1ccc(CCC(=O)OCC(=O)c2c(N)n(CC(C)C)c(=O)n(C)c2=O)cc1	23µM*	0%	-1%	-11%	2%	-1
Cc1sc2nc(CSc3ccccc3)nc(N3CCC(C(N)=O)CC3)c2c1C	?	-1%	-1%	1%	-5%	-3
O=C(CCc1ccccc1)Nc1cccc(S(=O)(=O)N2CCOCC2)c1	-5%	0%	3%	-7%	nt	-35*
O=C(Nc1ccc(F)cc1)c1cc(-c2ccccn2)nc2c(Cl)cccc12	?	0%	3%	-13%	13%	0
CCN(Cc1ccccc1)c1ccc(/C=N/NC(=O)c2cccc(S(=O)(=O)N3CCOCC3)c2)cc1	12µM*	3%	-1%	-22%	1%[46.1 µM]	-1
COc1ccc(-c2csc3ncnc(N4CCN(c5ccccc5OC)CC4)c23)cc1	23µM*	1%	-9%	?	-6%	-2
SMILES	Nrf2 block	Nrf2 activator	A-T KAP1 phos	A549 tox	TCR activator	CCT modulator
COCCNC(=O)CSc1n[nH]c(=O)n1CCc1ccccc1	-11%	0%	18µM*	5%	-2%	-24
Cc1cn2c(=O)c(C(=O)N3CCN(c4ccccc4Cl)CC3)cnc2s1	-2%	-1%	-2%	-4%	-4%	0
CCOc1ccc(CNC(=O)C2CCN(c3nnc(-n4c(C)ccc4C)s3)CC2)cc1	15µM*	6%	nt	2%	nt	nt
CCOc1ccccc1N(CC(=O)NCCc1ccc(OC)cc1)S(=O)(=O)c1ccc(C)cc1	nt	1%	nt	nt	nt	0
OCCC#Cc1c(-c2ccsc2)sc2ccccc12	7%	2.5µM*	8%	5%	5%	-1
CC(=O)NC(Cc1c[nH]c2ccccc12)C(=O)Nc1ccc2c(c1)OCO2 (stereo not given)	nt	4%	5%	-1%	-6%	-2
O=C(Cc1ccccc1)N(Cc1cccnc1)c1nc2ccc(F)cc2s1	nt	4%	nt	-6%	nt	nt
COCCn1c(SCc2csc(-c3ccccc3)n2)nc2ccccc21	21µM*	1%	5%	-22%	2%[46.1 µM]	0
FC(F)(F)c1cccc(-c2nc(-c3ccncc3)no2)c1	?	11µM*	-1%	0%	-5%	-2
COc1ccc(C2Nc3ccccc3C(=O)N2CCc2ccccc2)cc1COc1ccc(NC(C)=O)cc1 (stereo not given)	5%	nt	nt	5%	nt	nt
Cc1nn(C)c(C)c1CN(C)C(=O)c1cc2n(n1)C(C(F)(F)F)CC(c1cccs1)N2 (stereo not given)	13µM*	0%	2%	-2%	4%	0
O=C1C(=Cc2cccc(Cl)c2)Cc2ccccc21	nt	10µM*	nt	nt	nt	-2
O=C(Nc1ccc(Cc2ccncc2)cc1)c1ccc(S(=O)(=O)N2CCCC2)cc1	16µM*	2%	-1%	-20%	1%	1
S=C(NCc1ccc(Cl)cc1)Nc1ccncc1	13µM*	0%	7%	-5%	-6%	-3
Clc1cccc(Cl)c1CO/N=C/c1c(-c2ccccc2)nc2n1CCS2	18µM*	0%	-8%	-24%	0%	-1
Cc1ccc(C(=O)n2cnnc2N)cc1	8.2µM*	-2%	3%	0%	0%	-3
COc1ccc(-c2cc(C(=O)NCCc3ccccc3)c3c(-c4ccccc4)[nH]nc3n2)cc1	-6%	1%	nt	?	nt	nt
Cc1ccccc1-c1cc(C(=O)Nc2sc(C)c(C)c2C(N)=O)c2ccccc2n1	nt	3%	-4%	-21%	0%	2

Assay outcomes as filed in PubChem BioAssay.
